NOMO-1 viab = STK33 inhibitor candidate reducing NOMO-1 cell viability | NOMO-1 AML viability, CellTiter-Glo luminescence, 72 h | 7.5% of 37,000 active | inhibition, % (concentration not given with the values); in the data active = inhibition above about 80%; inconclusive = no clear call, values can overlap the other calls
Shh pathway inh = blocks Sonic Hedgehog signaling; Shh-LIGHT2 Gli-luciferase reporter, 30 h; inhibition, % (test concentration not listed); 2.1% of 22,000 active; AID 2313;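 active = mean inhibition across valid replicates above about 65%, limit read from the data; inconclusive = mean under the limit, yet half or more replicates past it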;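 note: pathway switched on by Shh-conditioned medium diluted 1 in 25 in low serum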
PD-1 reversal = activators reversing PD-1 mediated T-cell inhibition; primary human CD4 T cells, PD-L1 beads, CellTiter-Glo 96 h; activation, % (concentration not given with the values); 29,000 tested, under 10 active; AID 2316; call rule not given here
Large screens that a line does not name were inactive. The list is not random: actives were taken first. Their share in the collection is about 7.7%.

COc1ccc2c(c1)CCC(=O)C2	none
COc1cccc(OC)c1C(=O)NC(=S)Nc1cccc(-c2nn3c(C)nnc3s2)c1	NOMO-1 viab 122 (no result: Shh pathway inh)
COc1ccc(CN(C)C[C@H]2OCCCC[C@@H](C)Oc3ccc(NC(=O)Nc4ccc(F)cc4)cc3C(=O)N([C@H](C)CO)C[C@@H]2C)cc1	none
C/C(=C\CC(C)(C)/C=C/Cc1ccoc1)C(=O)O	none
COC(=O)C1=CO[C@@H](O[C@@H]2O[C@H](CO)[C@@H](O)[C@H](O)[C@H]2O)[C@H]2[C@]1(O)[C@H](O)C[C@]2(C)O	none (no result: NOMO-1 viab, PD-1 reversal)
Cc1ccc(N(Cc2ccc(C(=O)Nc3cc([N+](=O)[O-])ccc3C)cc2)S(C)(=O)=O)cc1C	none (no result: Shh pathway inh)
C[C@H]1CC[C@@H]2[C@@H](C(=O)c3c(O)c([C@]4(O)CC[C@@H](O)[C@H]5O[C@H]54)cn(O)c3=O)[C@@H](C)C=C[C@H]2C1	NOMO-1 viab 120, Shh pathway inh 94
C[C@H]1C[C@@H]2[C@H]([C@@H](O)C[C@@]3(C)[C@H]2CC[C@]3(O)C(=O)CO)[C@@]2(C)C=CC(=O)C=C12	Shh pathway inh 70 (no result: PD-1 reversal)
CCC(C)C1NC(=O)C(CCC(=O)O)N(C)C(=O)C(C(C)C)N(C)C(=O)CNC(=O)C2CCCN2C(=O)C(Cc2ccccc2)NC(=O)C(C(C)CC)OC(=O)C(CCC(=O)O)N(C)C(=O)C(C(C)C)NC(=O)C2CCCCN2C1=O (configuration not stated)	NOMO-1 viab 110, Shh pathway inh 100
CCCCN1C(=O)/C(=C2\SC(=Nc3ccc(Cl)cc3)N(C)C2=O)c2ccccc21	none
COc1ccc(OCc2ncc(-c3ccc4c(c3)OCCCO4)s2)cc1	none
COc1ccc(NC(=O)Nc2cccc3c2O[C@H](CN(C)Cc2ccc(Cl)c(Cl)c2)[C@H](C)CN([C@H](C)CO)C3=O)cc1	none
Cc1ccc(S(=O)(=O)Nc2ccc3c(c2)CC(=O)N([C@@H](C)CO)C[C@H](C)[C@H](CN(C)Cc2ccc(C(F)(F)F)cc2)O3)cc1	NOMO-1 viab 112
C[C@@H]1CN([C@@H](C)CO)C(=O)c2cc(N(C)C)ccc2O[C@H]1CN(C)Cc1ccc(C(=O)Nc2ccccc2N)cc1	NOMO-1 viab 110 (no result: Shh pathway inh)
C[C@H]1CN([C@@H](C)CO)C(=O)c2cccc(NC(=O)Nc3ccc(F)cc3)c2O[C@@H]1CN(C)Cc1ccc(-c2ccccc2)cc1	none (no result: PD-1 reversal)
C[C@@H]1CCCCO[C@@H](CN(C)Cc2ccccc2)[C@@H](C)CN([C@H](C)CO)C(=O)c2cc(NC(=O)Nc3ccc(F)cc3)ccc2O1	none (no result: Shh pathway inh)
C[C@H]1CN([C@@H](C)CO)C(=O)Cc2cc(NC(=O)CCC(F)(F)F)ccc2O[C@@H]1CN(C)Cc1ccc(-c2ccccc2)cc1	NOMO-1 viab 97 (no result: PD-1 reversal)
C[C@H]1CN([C@@H](C)CO)C(=O)Cc2cc(NC(=O)CCCCCC(=O)Nc3ccccc3N)ccc2O[C@@H]1CN(C)C(=O)Nc1ccccc1	none (no result: Shh pathway inh)
CCOC(=O)c1sc(NC(=S)Nc2cnccn2)c(C(=O)OCC)c1C	none (no result: Shh pathway inh)
COc1ccc2c(c1)c(=O)oc1cc(OCC(=O)Nc3cc(C)cc(C)c3)ccc12	NOMO-1 viab 94 (no result: Shh pathway inh, PD-1 reversal)
Cc1ccc(C2C(C#N)=C(N)OC(C3CC3)=C2C#N)cc1 (configuration not stated)	none
C[C@@H]1O[C@@H](Oc2cc(O)c3c(=O)c(-c4ccc(O)cc4)coc3c2)[C@H](O)[C@H](O)[C@H]1O	none
Cc1ccc([N+](=O)[O-])cc1NS(=O)(=O)c1cccc(C(=O)Nc2ccccc2)c1	none (no result: Shh pathway inh)
O=C1C=CC(O)(/C=C/C(=O)OC[C@H]2O[C@@H](Oc3ccc(O)cc3)[C@H](O)[C@@H](OC(=O)/C=C/C3(O)C=CC(=O)C=C3)[C@@H]2O)C=C1	NOMO-1 viab 87
CCn1c2ccccc2c2cc(NC(=O)CCCN3C(=O)c4ccccc4C3=O)ccc21	none (no result: Shh pathway inh)
Cc1oc2c(c1C(=O)NCCc1ccccc1)C(=O)c1ccccc1C2=O	none
C[C@@H]1CCCCO[C@H](CN(C)S(=O)(=O)c2ccc(F)cc2)[C@@H](C)CN([C@H](C)CO)C(=O)c2cc(NC(=O)Nc3ccc(F)cc3)ccc2O1	none
Cc1ccc(CCN=c2c([N+](=O)[O-])nn(-c3ccc4c(c3)OCCO4)n2O)cc1	none (no result: Shh pathway inh)
C[C@@H]1CN([C@@H](C)CO)C(=O)c2cc(NC(=O)Nc3ccccc3)ccc2O[C@@H]1CN(C)Cc1ccncc1	none (no result: Shh pathway inh)
CCN(CC)CCCC(C)Nc1c2ccc(Cl)cc2nc2ccc(OC)cc12 (configuration not stated)	NOMO-1 viab 114.1 (no result: PD-1 reversal)
CCc1nc(SCC(=O)N2CCCc3ccccc32)n[nH]1	none (no result: Shh pathway inh)
COc1ccc(S(=O)(=O)Nc2cccc3c2O[C@H](CN(C)C(=O)Nc2ccc(F)cc2)[C@@H](C)CN([C@H](C)CO)C3=O)cc1	none (no result: Shh pathway inh)
C[C@H](CO)N1C[C@H](C)[C@H](CN(C)Cc2ccc(C(F)(F)F)cc2)Oc2ccc(NS(C)(=O)=O)cc2CC1=O	none
COc1ccc(NC(=O)Nc2cccc3c2O[C@@H](CN(C)Cc2ccc(Cl)c(Cl)c2)[C@@H](C)CN([C@H](C)CO)C3=O)cc1	NOMO-1 viab 96.9
CCOc1ccc(-n2c(SCC(=O)OC)nnc2-c2ccccc2)cc1	none (no result: Shh pathway inh)
C=C1C(=O)O[C@@H]2C3=C(C)CC[C@]34O[C@@H](C[C@@H]4C)[C@H]12	NOMO-1 viab 114.2
CC(C)[C@@H]1CC[C@@]2(C)CCC[C@@](C)(O)[C@@H]2[C@H]1OC(=O)/C=C/c1ccccc1	none
OCCCNc1ncnc2scc(-c3ccc(Br)cc3)c12	none (no result: Shh pathway inh, PD-1 reversal)
COc1cc(CC(CO)C(CO)Cc2ccc(O)c(OC)c2)ccc1O (configuration not stated)	none
CC(CCC1(C)C(C)CCC2(CO)C(CO)=CCCC21)CC(=O)O (configuration not stated)	none (no result: NOMO-1 viab, PD-1 reversal)
NNC(=O)CNc1ccc2c(c1)OCO2	none
CCC(C)Nc1nc(OC)nc(Oc2ccc(=O)[nH]n2)n1 (configuration not stated)	none (no result: Shh pathway inh)
Cc1c(NC(=O)COc2cc(Cl)c(Cl)cc2Cl)cccc1-c1nc2ccccc2o1	none (no result: Shh pathway inh)
O=C(NCCCN1CCOCC1)C(=O)NC1CC1	none (no result: Shh pathway inh)
C[C@@H]1CN([C@@H](C)CO)C(=O)c2cc(NC(=O)Nc3ccc(C(F)(F)F)cc3)ccc2O[C@@H]1CN(C)CC1CCCCC1	NOMO-1 viab 118.3
N#C/C(=C\c1ccsc1)S(=O)(=O)c1ccc(C(F)(F)F)cn1	none
COc1cc(NC(=O)COc2ccc(Br)cc2)ccc1NC(=O)c1cc2ccccc2o1	none (no result: Shh pathway inh)
Nc1ccccc1CC(c1c[nH]c2ccccc12)c1c[nH]c2ccccc12	none (no result: Shh pathway inh)
C[C@@H]1CN([C@@H](C)CO)C(=O)c2cccc(NC(=O)CCCCCC(=O)Nc3ccccc3N)c2O[C@H]1CN(C)CC1CCCCC1	NOMO-1 viab 138 (no result: Shh pathway inh)
C[C@H](CO)N1C[C@H](C)[C@H](CN(C)CC2CCCCC2)Oc2ccc(NC(=O)Nc3ccc(C(F)(F)F)cc3)cc2CC1=O	NOMO-1 viab 127.7
Cc1ccnc(SCC(=O)Nc2ccccc2C)n1	none (no result: Shh pathway inh)
Cc1nc(C(N)=NC(=O)c2ccc(OC(F)(F)F)cc2)cs1	none
N#C/C(=C\Nc1cccc(Cl)c1)S(=O)(=O)c1ccc(Cl)cc1	NOMO-1 viab 84, Shh pathway inh inconclusive
C[C@@H]1CN([C@H](C)CO)C(=O)Cc2cc(NC(=O)Nc3ccc4c(c3)OCO4)ccc2O[C@H]1CN(C)Cc1ccc(Cl)c(Cl)c1	none (no result: Shh pathway inh, PD-1 reversal)
O=C(COC(=O)c1c(C(F)(F)F)cccc1C(F)(F)F)c1ccc(Cl)cc1	NOMO-1 viab 110.7
Cc1noc(C)c1NC(=O)Nc1cccc2c1O[C@H](CN(C)Cc1ccccc1)[C@@H](C)CN([C@H](C)CO)C2=O	none
COc1ccc(NC(=O)CN(c2cc(Cl)cc(Cl)c2)S(C)(=O)=O)cc1Cl	none (no result: Shh pathway inh, PD-1 reversal)
C[C@H]1CN([C@@H](C)CO)C(=O)c2cccc(NC(=O)Nc3ccc(C(F)(F)F)cc3)c2O[C@H]1CN(C)C(=O)Nc1ccc2c(c1)OCO2	NOMO-1 viab 92.3 (no result: PD-1 reversal)
C=C1C(=O)O[C@@H]2/C=C(/COC(C)=O)CC/C=C(/CO)CC[C@@H]12	NOMO-1 viab 116.8
CSC1=N/C(=C\c2ccc(Br)cc2)C(=O)S1	NOMO-1 viab 130.6
C[C@H]1CN([C@@H](C)CO)C(=O)c2cc(NC(=O)Nc3ccc(F)cc3)ccc2O[C@H]1CN(C)Cc1ccc(-c2ccccc2)cc1	NOMO-1 viab 111
Nc1c2c(nc3ccccc13)CCCC2	none (no result: PD-1 reversal)
C[C@@H]1CN([C@H](C)CO)C(=O)Cc2cc(NS(=O)(=O)c3ccc(F)cc3)ccc2O[C@H]1CN(C)Cc1ccc(-c2ccccc2)cc1	NOMO-1 viab 89.5
COc1ccc(C(=O)N(Cc2nc(-c3ccc(Cl)cc3)no2)C(C)C)cc1[N+](=O)[O-]	none (no result: Shh pathway inh)

Assay outcomes as filed in PubChem.
